Experimental data taken from PubChem BioAssay (Tox21).
Unmarked numbers belong to inactive results. Inconclusive results are not listed. Where a call stands in place of a potency, no number is given. Calls of active or inactive are those of the source. Unless noted, calls follow the shape of the full dose curve.

Columns and labels:
[1] = Nuclear factor erythroid 2-related factor 2/antioxidant responsive element (Nrf2/ARE) small molecule agonists: qHTS cell viability counter screen in human keratinocytes (AID 1919968; active = well fitted curve in the direction sought with a large enough effect in the repeat runs; an effect the other way counts as inactive or inconclusive; also: nearly all actives have a fitted effect of over 55% in size; also: potency is read from the fitted curve at half-maximal effect)
Method in brief: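 In human HaCaT keratinocytes stably expressing an ARE-driven luciferase, compound exposure lasted 23 h at 37 C under 5% CO2. Viable cells are quantified with a protease-based fluorogenic reagent (CellTiter-Fluor) read 1 h after addition.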

[2] = Nuclear factor erythroid 2-related factor 2/antioxidant responsive element (Nrf2/ARE) small molecule agonists: luciferase reporter gene qHTS assay in human keratinocytes (AID 1919969); also: nearly all actives have a fitted effect of over 35% in size
[3] = biological target: Gonadotropin-releasing hormone receptor (Homo sapiens) (UniProt P30968); assay: Human gonadotropin-releasing hormone receptor (GnRHR) small molecule agonists, calcium flux assay in GnRHR-HEK293 cells (AID 1920063); also: nearly all actives have a fitted effect of over 35% in size
Method in brief: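 Intracellular calcium rise is the read-out: engineered human GnRHR HEK293 cells, dye-loaded, are exposed to DMSO-dissolved compounds and fluorescence at Ex/Em 480/540 is tracked for 3 min.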

[4] = biological target: KiSS-1 receptor (Homo sapiens) (UniProt Q969F8); assay: Human kisspeptin (KISS1R) small molecule agonists, calcium flux assay in KISS1R-HEK293 cells (AID 1920064; active = well fitted curve in the direction sought with a large enough effect in the repeat runs; an effect the other way counts as inactive or inconclusive)
Method in brief: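 Concentration-response testing used 15 concentrations in triplicate on human KISS1R-expressing HEK293 cells. Calcium-dependent fluorescence (Ex/Em 480/540) was followed kinetically for 3 min after compound transfer.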

[5] = G protein-coupled receptor (GPCR) small molecule agonists, calcium flux assay: HEK293 wild type cell line counter screen (AID 1920065)
Method in brief: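 Fluorescence intensity signals activation. After overnight (18 h) culture and a 1 h calcium dye load at 37 C, compounds are added by pin tool and the plate read at 480/540 nm for 3 min in 1 s steps.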

[6] = p53 small molecule agonists, cell-based qHTS assay with human liver microsomes: qHTS cell viability counter screen (AID 1963579); also: nearly all actives have a fitted effect of over 45% in size
Method in brief: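 Tox21 library compounds, delivered from DMSO stocks, were tested on p53RE-bla cells together with 0.5 mg/mL human liver microsomes and 0.5 mg/mL NADPH (final) over 16 h at 37 C; CellTiter-Glo luminescence served as the cytotoxicity measure.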

[7] = p53 small molecule agonists, cell-based qHTS assay: qHTS cell viability counter screen (AID 1963581); also: nearly all actives have a fitted effect of over 45% in size
Method in brief: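 Luminescence from CellTiter-Glo, reflecting ATP content, serves as the cytotoxicity measure; it is taken after the 2 h reporter substrate step in HCT-116 p53RE-bla cells dosed for 16 h at 37 C.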

[8] = biological target: 5-hydroxytryptamine receptor 2A (Homo sapiens) (UniProt P28223); assay: 5-hydroxytryptamine receptor 2A (HTR2A) small molecule antagonists, cell-based qHTS assay (AID 1963586); also: nearly all actives have a fitted effect of over 45% in size; also: potency is read from the fitted curve at half-maximal effect
Method in brief: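 CHO cells stably expressing human HTR2A were plated for 18 h at 37 C, then loaded with calcium dye for 1 h. Compounds were preincubated 5 min at room temperature before DOI (4 nM solution) was added. Kinetic fluorescence was read for 3 min.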

[9] = biological target: 5-hydroxytryptamine receptor 2A (Homo sapiens) (UniProt P28223); assay: 5-hydroxytryptamine receptor 2A (HTR2A) small molecule agonists, cell-based qHTS assay (AID 1963587); also: nearly all actives have a fitted effect of over 30% in size; also: potency is read from the fitted curve at half-maximal effect
Method in brief: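 HTR2A-CHO cells, plated 18 h at 37 C/5% CO2, dye-loaded 1 h at 37 C; compounds in DMSO added by pin tool (agonist mode). Intracellular calcium flux read as kinetic fluorescence on FDSS over 2 min at 1 s intervals.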

[10] = biological target: Muscarinic acetylcholine receptor M1 (Homo sapiens) (UniProt P11229); assay: Cholinergic receptor muscarinic 1 (CHRM1) small molecule antagonists, cell-based qHTS assay (AID 1963588); also: nearly all actives have a fitted effect of over 40% in size
Method in brief: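 Compounds were tested at 15 concentrations in three independent runs. Dye-loaded CHRM1-CHO cells were exposed 5 min at room temperature before stimulation by acetylcholine added at 50nM. Intracellular calcium was read kinetically on FDSS for 3 min.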

[11] = biological target: Muscarinic acetylcholine receptor M1 (Homo sapiens) (UniProt P11229); assay: Cholinergic receptor muscarinic 1 (CHRM1) small molecule agonists, cell-based qHTS assay (AID 1963589); also: nearly all actives have a fitted effect of over 35% in size
Method in brief: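 Fluorescent calcium dye reports M1 activation in stably transfected CHO cells. Compounds, 15 concentrations, added after 1 h dye loading at 37 C; kinetic reading at 1 sec intervals.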

[12] = cAMP Responsive Elements (CRE) small molecule agonists, cell-based qHTS assay (AID 1963590)
Method in brief: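 Compound exposure lasted 3 h at 37 C/5% CO2 in CRE-bla HEK 293T cells grown in assay medium with 10% dialyzed FBS and 25 mM HEPES. Reporter signal came from LiveBLAzer B/G FRET substrate, 2 h, room temperature.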

[13] = cAMP Responsive Elements (CRE) small molecule antagonists, cell-based qHTS assay (AID 1963591; active = well fitted inhibition curve with a large enough effect in the signal ratio in the repeat runs, not every such curve was filed as active; the % refers to the signal ratio)
Method in brief: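 Stimulation used NKH477 at a final 0.25 uM for 3 h in compound-treated CRE-bla HEK293T cells, seeded 18 h beforehand. Reporter activity was measured with LiveBLAzer B/G FRET substrate after 2 h at room temperature.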

[14] = biological target: Beta-2 adrenergic receptor (Homo sapiens) (UniProt P07550); assay: Adrenergic beta2 receptor (ADRB2) small molecule antagonists, cell-based qHTS assay (AID 1963592); also: nearly all actives have a fitted effect of over 50% in size; also: potency is read from the fitted curve at half-maximal effect
Method in brief: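 Assay format: CHO-ADRB2 cells, 18-20hr seeding at 37C/5% CO2, then compound plus 1nM isoproterenol agonist mix for 0.5hr RT. Homogeneous time-resolved fluorescence cAMP detection after 1hr, expressed as 665/615 nm ratio.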

[15] = biological target: D(2) dopamine receptor (Homo sapiens) (UniProt P14416); assay: Dopamine D2 receptor (DRD2) small molecule agonists, cell-based qHTS assay (AID 1963594); also: nearly all actives have a fitted effect of over 35% in size
Method in brief: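 HEK293 cells stably expressing DRD2 were cultured 24 h at 37 C, then given Ro20-1724 (0.1 mM final) and compounds for 10 min at room temperature. NKH477 (200nM) was then added for 30 min. cAMP was read by HTRF.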

[16] = biological target: D(2) dopamine receptor (Homo sapiens) (UniProt P14416); assay: Dopamine D2 receptor (DRD2) small molecule antagonists, cell-based qHTS assay (AID 1963595; active = well fitted inhibition curve with a large enough effect in the signal ratio in the repeat runs, with a control signal flat; the % refers to the signal ratio)
Method in brief: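 Antagonist mode in DRD2-HEK293 cells: after compound addition with 0.1 mM Ro20-1724, cells received quinpirole (12 nM) and NKH477 (200 nM) for 30 min at room temperature; HTRF cAMP read after 1 h detection.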

[17] = biological target: Beta-2 adrenergic receptor (Homo sapiens) (UniProt P07550); assay: Adrenergic beta2 receptor (ADRB2) small molecule agonists, cell-based qHTS assay (AID 1963593);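 also: CHO cells stably overexpressing human ADRB2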
Method in brief: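 CHO cells stably over-expressing ADRB2 were plated overnight at 37C, then dosed with compounds plus a stimulation mix containing 100uM IBMX and 25uM Ro-20-1724 for 0.5hr at room temperature. cAMP was measured by HTRF competition, 1hr.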

Sequence of KiSS-1 receptor (Homo sapiens) (Q969F8 whole entry, looked up): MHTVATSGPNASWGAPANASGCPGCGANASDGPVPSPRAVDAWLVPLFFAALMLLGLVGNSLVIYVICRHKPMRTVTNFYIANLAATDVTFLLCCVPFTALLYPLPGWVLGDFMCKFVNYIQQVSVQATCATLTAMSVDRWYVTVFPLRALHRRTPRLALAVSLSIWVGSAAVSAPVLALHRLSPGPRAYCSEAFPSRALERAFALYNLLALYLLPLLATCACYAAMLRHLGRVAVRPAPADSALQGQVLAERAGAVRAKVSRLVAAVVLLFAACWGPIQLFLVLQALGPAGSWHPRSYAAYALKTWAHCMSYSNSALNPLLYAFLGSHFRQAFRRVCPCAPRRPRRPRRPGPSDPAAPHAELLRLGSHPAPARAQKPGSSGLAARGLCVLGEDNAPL
Sequence of Muscarinic acetylcholine receptor M1 (Homo sapiens) (P11229 whole entry, looked up): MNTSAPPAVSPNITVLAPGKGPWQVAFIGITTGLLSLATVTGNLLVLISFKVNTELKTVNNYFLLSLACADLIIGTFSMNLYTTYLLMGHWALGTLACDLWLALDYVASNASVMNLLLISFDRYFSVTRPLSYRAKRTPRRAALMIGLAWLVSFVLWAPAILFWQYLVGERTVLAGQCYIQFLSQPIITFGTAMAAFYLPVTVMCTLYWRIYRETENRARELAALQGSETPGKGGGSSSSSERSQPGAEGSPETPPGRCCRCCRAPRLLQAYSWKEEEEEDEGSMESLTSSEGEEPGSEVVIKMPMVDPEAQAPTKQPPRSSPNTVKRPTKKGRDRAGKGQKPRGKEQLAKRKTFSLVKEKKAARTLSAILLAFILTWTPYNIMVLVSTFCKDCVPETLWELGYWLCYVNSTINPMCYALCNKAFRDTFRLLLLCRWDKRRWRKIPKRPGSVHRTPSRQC
Sequence of Gonadotropin-releasing hormone receptor (Homo sapiens) (P30968 whole entry, looked up): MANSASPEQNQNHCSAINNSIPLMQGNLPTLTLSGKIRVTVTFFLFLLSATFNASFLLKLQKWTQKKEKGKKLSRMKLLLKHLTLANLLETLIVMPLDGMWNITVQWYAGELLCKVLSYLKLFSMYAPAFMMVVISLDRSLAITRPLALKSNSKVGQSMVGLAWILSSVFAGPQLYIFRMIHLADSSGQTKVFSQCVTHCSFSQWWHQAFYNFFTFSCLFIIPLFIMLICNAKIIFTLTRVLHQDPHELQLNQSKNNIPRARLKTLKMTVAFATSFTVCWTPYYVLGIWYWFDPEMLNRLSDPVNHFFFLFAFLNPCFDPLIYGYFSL
Sequence of D(2) dopamine receptor (Homo sapiens) (P14416 whole entry, looked up): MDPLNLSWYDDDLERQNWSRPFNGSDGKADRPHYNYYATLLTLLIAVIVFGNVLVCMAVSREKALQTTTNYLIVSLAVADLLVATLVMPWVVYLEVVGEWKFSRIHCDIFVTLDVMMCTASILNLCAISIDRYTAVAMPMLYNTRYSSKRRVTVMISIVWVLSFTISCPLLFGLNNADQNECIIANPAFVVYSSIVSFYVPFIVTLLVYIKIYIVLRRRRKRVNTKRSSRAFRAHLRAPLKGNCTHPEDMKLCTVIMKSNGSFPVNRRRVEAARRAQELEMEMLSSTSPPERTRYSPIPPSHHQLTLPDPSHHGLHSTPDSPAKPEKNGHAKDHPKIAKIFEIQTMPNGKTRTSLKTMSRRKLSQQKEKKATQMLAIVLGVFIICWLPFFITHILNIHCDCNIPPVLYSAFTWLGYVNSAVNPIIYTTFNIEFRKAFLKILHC
Sequence of Beta-2 adrenergic receptor (Homo sapiens) (P07550 whole entry, looked up): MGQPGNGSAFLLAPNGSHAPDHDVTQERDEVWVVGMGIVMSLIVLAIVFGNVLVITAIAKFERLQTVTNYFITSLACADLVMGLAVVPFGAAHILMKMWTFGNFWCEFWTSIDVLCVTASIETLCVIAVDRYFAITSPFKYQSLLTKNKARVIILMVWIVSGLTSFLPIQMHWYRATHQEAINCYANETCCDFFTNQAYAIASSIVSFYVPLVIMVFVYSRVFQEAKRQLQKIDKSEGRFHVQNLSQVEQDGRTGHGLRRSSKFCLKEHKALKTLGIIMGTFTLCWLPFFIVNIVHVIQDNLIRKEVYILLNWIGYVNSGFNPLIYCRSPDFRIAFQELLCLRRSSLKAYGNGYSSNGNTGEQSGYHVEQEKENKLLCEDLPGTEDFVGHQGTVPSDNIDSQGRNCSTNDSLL
Sequence of 5-hydroxytryptamine receptor 2A (Homo sapiens) (P28223 whole entry, looked up): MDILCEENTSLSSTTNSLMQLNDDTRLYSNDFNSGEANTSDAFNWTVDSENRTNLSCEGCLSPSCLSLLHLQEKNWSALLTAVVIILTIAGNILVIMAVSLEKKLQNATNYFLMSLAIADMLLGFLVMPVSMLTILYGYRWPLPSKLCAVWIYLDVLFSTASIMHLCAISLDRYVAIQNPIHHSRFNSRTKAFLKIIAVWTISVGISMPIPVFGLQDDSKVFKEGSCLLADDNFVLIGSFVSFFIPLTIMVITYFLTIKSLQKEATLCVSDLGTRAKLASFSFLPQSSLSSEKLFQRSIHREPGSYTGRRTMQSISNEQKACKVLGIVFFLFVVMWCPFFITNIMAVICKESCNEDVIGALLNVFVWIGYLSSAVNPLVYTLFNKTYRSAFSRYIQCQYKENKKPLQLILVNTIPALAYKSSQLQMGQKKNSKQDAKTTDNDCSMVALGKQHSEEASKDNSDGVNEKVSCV

SMILES | Potency [1] | Potency [2] | Potency [3] | Potency [4] | Potency [5] | Potency [6] | Potency [7] | Potency [8] | Potency [9] | Potency [10] | Potency [11] | Potency [12] | Potency [13] | Potency [14] | Potency [15] | Potency [16] | Potency [17]
CC(=O)N[C@@H](CCC(=O)O)C(=O)O | inactive | inactive | inactive | inactive | inactive | inactive | inactive | inactive | inactive | inactive | inactive | inactive | inactive | inactive | inactive | inactive | 
CCOc1ccc(C(=O)OCCN(CC)CC)cc1 | inactive | inactive | inactive | inactive | inactive | inactive | inactive | inactive | inactive | inactive | inactive | inactive | inactive | inactive | inactive | inactive | 
CCCCCCCCCCO[C@@H]1O[C@H](CO)[C@@H](O)[C@H](O)[C@H]1O | inactive | inactive | inactive | inactive | inactive | inactive | inactive | inactive |  | inactive | inactive | inactive | inactive | inactive | inactive | inactive | 
CCCOC(=O)CCCCC(=O)OCCC | inactive | inactive | inactive | inactive | inactive | inactive | inactive | inactive | inactive |  | inactive | inactive | inactive | inactive | inactive | inactive | 
CCO[Si](CCCSSSSCCC[Si](OCC)(OCC)OCC)(OCC)OCC | 61.2 µM (active) | inactive | inactive | inactive | inactive | inactive |  | inactive | 49 µM (active) | inactive | inactive |  |  |  | inactive | inactive | 
C=C(C)c1cccc(C(=C)C)c1 | inactive | inactive | inactive | inactive | inactive | inactive | inactive | inactive | inactive | inactive | inactive | inactive |  | inactive | inactive | inactive | 
CCN1CCC[C@H]1CNC(=O)c1c(OC)ccc(Br)c1OC | inactive | inactive | inactive | inactive | inactive | inactive | inactive | inactive |  | inactive | inactive | inactive | inactive | inactive |  |  | 
OCCN1CCOCC1 | inactive | inactive | inactive | inactive | inactive | inactive | inactive | inactive | inactive | inactive | inactive | inactive | inactive | inactive | inactive | inactive | 
SC1CCCC1 | inactive | inactive | inactive | inactive | inactive | inactive | inactive | inactive | inactive | inactive | inactive | inactive | inactive | inactive | inactive | inactive | inactive
CC1(CN2CCC(n3c(=O)[nH]c4ccccc43)CC2)OCc2ccccc2-n2cccc21 (configuration not stated) | 29.8 µM (active) | inactive | inactive | inactive | inactive | inactive | inactive | 1.83 µM (active) | inactive | inactive | inactive |  | inactive | 29.8 µM (active) | inactive | inactive | 
Cc1c(O)cccc1O | inactive | inactive | inactive | inactive | inactive | inactive | inactive | inactive | inactive | inactive | inactive | inactive | inactive | inactive | inactive | inactive | 
COc1nc(C)nc(N)n1 | inactive | inactive | inactive | inactive | inactive | inactive |  | inactive | inactive | inactive | inactive | inactive | inactive | inactive |  | inactive | inactive
NC(=O)c1cc[n+](CC2=C(C(=O)[O-])N3C(=O)[C@@H](NC(=O)Cc4cccs4)[C@H]3SC2)cc1 | inactive | inactive | inactive | inactive | inactive | inactive | inactive | inactive | inactive | inactive | inactive |  | inactive | inactive |  | inactive | 
CN(Cc1ccc(C(C)(C)C)cc1)Cc1cccc2ccccc12 | 11.9 µM (active) | inactive | inactive | inactive | inactive | inactive | inactive |  |  |  |  |  | inactive | inactive | inactive | inactive | inactive
